PubChem BioAssay (EPA / NIEHS)
Calls of active or inactive are those of the source. The calls were made as follows: active = hit-call score of the fitted dose curve at least 0.9, where 1 is the maximum; inactive = score below 0.9.

Key:
[1] = ATG_GATA_CIS: Attagene CIS-FACTORIAL HepG2 Assay for human GATA Binding Protein (AID 2282944); conditions: HepG2 GATA cis-element reporter, Attagene multiplex mRNA; actives raise or lower the signal
In short: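 Transient MRTU transfection, HepG2, 24 h compound exposure. Total RNA → oligo(dT) RT → PCR → 6-FAM primer extension → HpaI cut → CE. Bidirectional fit vs DMSO.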

[2] = ATG_GLI_CIS: Attagene CIS-FACTORIAL HepG2 Assay for human Zinc Finger Protein GLI1 (AID 2282945); conditions: HepG2, Attagene cis-factorial reporter mRNA, GLI element; actives raise or lower the signal
In short: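 Bidirectional curve fits relative to DMSO, using reporter mRNA levels from RT-PCR plus capillary electrophoresis. Cells were HepG2 transiently carrying cis-regulated reporter constructs, harvested 24 h after dosing.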

[3] = ATG_ISRE_CIS: Attagene CIS-FACTORIAL HepG2 Assay for human Interferon Regulatory Factor 1 (IRF1) binding to an Interferon-Stimulated Response Element (ISRE) (AID 2282948); conditions: HepG2 ISRE cis-reporter (Attagene), mRNA transcription readout; actives raise or lower the signal
In short: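 Multiplexed mRNA reporter readout in human liver HepG2 cells: cis-element-driven reporters transfected, compound added for 24 h, transcripts amplified, fluorescently labelled and sized by capillary electrophoresis; curve fitting bidirectional against DMSO.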

[4] = ATG_M_32_CIS: Attagene CIS-FACTORIAL HepG2 Assay for M32 Transcription Factor (Internal Marker) (AID 2282949); conditions: HepG2 Attagene cis-factorial M32 reporter, mRNA; actives raise or lower the signal;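 also: background control marker of the multiplexed CIS panel rather than a real target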
In short: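 Using DMSO as baseline, bidirectional curve fits were applied to reporter mRNA signals. These came from transiently transfected HepG2 cells exposed for 24 h, with RNA analysed by RT-PCR, FAM primer extension, HpaI digestion and CE.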

[5] = ATG_M_06_CIS: Attagene CIS-FACTORIAL HepG2 Assay for M06 Transcription Factor (Internal Marker) (AID 2282950); conditions: HepG2 Attagene CIS-FACTORIAL M06 internal marker reporter; actives raise or lower the signal
In short: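 Read-out is fluorescence of labelled reporter cDNA fragments resolved by capillary electrophoresis after RT-PCR. Cells: HepG2 carrying transfected cis-promoter reporter units, treated 24 h. Gain or loss of signal fitted relative to DMSO.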

[6] = ATG_MRE_CIS: Attagene CIS-FACTORIAL HepG2 Assay for human Metal Responsive Element (MRE) (AID 2282954); conditions: HepG2 MRE cis-reporter transcription, Attagene multiplex; actives raise or lower the signal
In short: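 Multiplexed cis-reporter assay in human HepG2 liver cells, 24 h incubation with test chemical. Reporter transcripts measured by RT-PCR and capillary electrophoresis; values from bidirectional curve fitting versus DMSO.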

[7] = ATG_PXRE_CIS: Attagene CIS-FACTORIAL HepG2 Assay for human Pregnane X Receptor Element (PXRE) (AID 2282957); conditions: HepG2 Attagene CIS-FACTORIAL PXRE reporter, mRNA; actives raise or lower the signal
In short: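 Fluorescent capillary electrophoresis of amplified reporter cDNA gave the signal, collected 24 h after dosing HepG2 cells that held transfected cis-element reporter constructs.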

[8] = ATG_Sox_CIS: Attagene CIS-FACTORIAL HepG2 Assay for human SRY-box transcription factor (SOX) (AID 2282960); conditions: HepG2 Attagene cis-factorial SOX reporter, mRNA; actives raise or lower the signal
In short: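 Using transiently transfected HepG2 cells, reporter transcription driven by cis elements was assessed 24 h after dosing. Signal was fluorescence of capillary-separated RT-PCR products, with DMSO defining baseline activity.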

[9] = target: Transcription factor Sp1 (Homo sapiens) (UniProt P08047); experiment: ATG_Sp1_CIS: Attagene CIS-FACTORIAL HepG2 Assay for human Specificity Protein 1 (Sp1) (AID 2282961); conditions: HepG2 Sp1 cis-reporter transcription, actives raise or lower the signal
In short: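 After transient transfection of HepG2 cells with cis-promoter reporter units and 24 h chemical treatment, reporter transcripts were quantified by RT-PCR and capillary electrophoresis fluorescence. Gain- and loss-of-signal fitted against DMSO.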

[10] = ATG_SREBP_CIS: Attagene CIS-FACTORIAL HepG2 Assay for human Sterol Regulatory Element Binding (SREBP) (AID 2282962); conditions: HepG2 Attagene cis-factorial SREBP reporter, mRNA; actives raise or lower the signal
In short: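 Endogenous factor activity is measured in HepG2 through multiplexed reporter units under cis-element control. Following a 24 h incubation, reporter transcripts are reverse-transcribed, PCR-amplified and sized by capillary electrophoresis; activity is fitted in both directions relative to DMSO.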

[11] = target: Signal transducer and activator of transcription 3 (Homo sapiens) (UniProt P40763); experiment: ATG_STAT3_CIS: Attagene CIS-FACTORIAL HepG2 Assay for human Signal Transducer and Activator of Transcription 3 (STAT3) (AID 2282963); conditions: HepG2, Attagene cis-factorial STAT3 reporter transcription; actives raise or lower the signal
In short: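 Cis-factorial format: endogenous transcription factors in HepG2 drive transfected reporter units. After 24 h treatment, reporter RNA was reverse-transcribed, amplified, FAM-labelled and HpaI-digested before CE analysis; activity scored in both directions against DMSO.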

[12] = ATG_TA_CIS: Attagene CIS-FACTORIAL HepG2 Assay for human TA Basal Promoter (AID 2282964); conditions: HepG2 Attagene CIS-factorial TA basal promoter reporter; actives raise or lower the signal
In short: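 Read-out: fluorescent reporter-transcript fragments resolved by capillary electrophoresis after RT-PCR and HpaI digestion. Source: HepG2 cells carrying transiently transfected multi-reporter cis constructs, treated 24 h. Endpoint fitted bidirectionally relative to DMSO.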

[13] = ATG_TCF_b_cat_CIS: Attagene CIS-FACTORIAL HepG2 Assay for human T-Cell-Factor with beta-catenin (TCF/b-cat) (AID 2282965); conditions: HepG2 TCF/beta-catenin cis-reporter transcription, actives raise or lower the signal
In short: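 Endogenous TCF/LEF activity read as reporter transcript level via RT-PCR and capillary electrophoresis fluorescence in transfected HepG2, 24 h exposure; gain or loss of signal fitted against DMSO controls.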

[14] = ATG_TAL_CIS: Attagene CIS-FACTORIAL HepG2 Assay for human TAL Basal Promoter (AID 2282966); conditions: HepG2 Attagene cis-factorial TAL promoter reporter; actives raise or lower the signal;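 also: background control endpoint measuring basal TAL promoter reporter mRNA not a specific factor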
In short: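 Transiently transfected HepG2 (cis-regulated reporter units), 24 h treatment, mRNA read by fluorescent CE after RT-PCR; bidirectional fit, DMSO baseline.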

[15] = target: X-box-binding protein 1 (Homo sapiens) (UniProt P17861); experiment: ATG_Xbp1_CIS: Attagene CIS-FACTORIAL HepG2 Assay for human X-box Binding Protein 1 (XBP1) (AID 2282972); conditions: HepG2 XBP1 cis-element reporter, Attagene multiplex; actives raise or lower the signal
In short: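 Multiplexed cis-reporter readout in transfected HepG2 liver cells. Exposure lasted 24 hours. Activity in either direction was fitted against DMSO as negative control and baseline.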

[16] = target: Transcriptional activator Myb (Homo sapiens) (UniProt P10242); experiment: ATG_Myb_CIS: Attagene CIS-FACTORIAL HepG2 Assay for human Myeloblastosis (Myb) Proto-Oncogene Transcription Factor (AID 2282986); conditions: HepG2 Attagene CIS-FACTORIAL Myb reporter transcription; actives raise or lower the signal
In short: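 Multiplexed cis-reporter system in HepG2: transient transfection, 24 h treatment, mRNA readout by RT-PCR and capillary electrophoresis. Both increases and decreases are scored versus DMSO negative control.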

[17] = ATG_NFI_CIS: Attagene CIS-FACTORIAL HepG2 Assay for human Nuclear Factor I (NFI) (AID 2282989); conditions: HepG2 cis-regulatory reporter, NFI response element transcription; actives raise or lower the signal
In short: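 Transient MRTU transfection of HepG2 → 24 h chemical dosing → total RNA, oligo(dT) RT → PCR, 6-FAM primer extension, HpaI cut → capillary electrophoresis. Endpoint fitted bidirectionally relative to DMSO.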

[18] = target: Myc proto-oncogene protein (Homo sapiens) (UniProt P01106); experiment: ATG_Myc_CIS: Attagene CIS-FACTORIAL HepG2 Assay for human Myelocytomatosis (Myc) Proto-Oncogene Transcription Factor (AID 2282990); conditions: HepG2, Attagene cis-reporter transcription factor activity; actives raise or lower the signal
In short: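 After 24 h chemical treatment of HepG2 cells carrying multiplexed cis-regulated reporter constructs, reporter transcripts quantified by RT-PCR and capillary electrophoresis of fluorescent fragments. Gain or loss fitted against DMSO baseline.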

[19] = ATG_Oct_MLP_CIS: Attagene CIS-FACTORIAL HepG2 Assay for human Octamer-Binding Transcription Factor (Oct) (AID 2282993); conditions: HepG2 Attagene cis-factorial Oct reporter, mRNA; actives raise or lower the signal
In short: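 Transient MRTU transfection of HepG2 → 24 h compound treatment → RNA isolation, reverse transcription, PCR → 6-FAM primer extension, HpaI digest → capillary electrophoresis. Activity fitted both directions against DMSO.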

CD40, CD40 (gene 958) = experiment: BSK_SAg_CD40: BioMAP Diversity Plus: SAg Assay for CD40 Biomarker Activity (AID 2283088); conditions: primary human HUVEC with PBMC; actives raise or lower the signal
In short: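 Human umbilical vein endothelial cells co-cultured with PBMC; CD40 levels measured by ELISA with fluorescence read-out 24 h after chemical dosing. Gain or loss of signal fitted bidirectionally against DMSO baseline.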

Measured: AC50

Chain of Myc proto-oncogene protein (Homo sapiens) (P01106 whole entry, looked up, the tested form may be a part): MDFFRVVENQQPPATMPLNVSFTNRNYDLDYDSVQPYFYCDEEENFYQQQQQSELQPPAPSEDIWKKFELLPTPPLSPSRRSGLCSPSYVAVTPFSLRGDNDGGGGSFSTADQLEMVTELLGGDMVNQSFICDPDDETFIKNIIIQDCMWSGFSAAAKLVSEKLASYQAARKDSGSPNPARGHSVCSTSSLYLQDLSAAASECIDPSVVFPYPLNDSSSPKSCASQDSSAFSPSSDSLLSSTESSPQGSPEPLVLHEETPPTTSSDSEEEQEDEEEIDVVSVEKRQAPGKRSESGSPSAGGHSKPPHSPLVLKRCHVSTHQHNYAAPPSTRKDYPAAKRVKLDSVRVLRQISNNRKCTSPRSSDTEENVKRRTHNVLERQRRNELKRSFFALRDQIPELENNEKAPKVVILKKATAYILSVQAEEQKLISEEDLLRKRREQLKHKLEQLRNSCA
Chain of Signal transducer and activator of transcription 3 (Homo sapiens) (P40763 whole entry, looked up): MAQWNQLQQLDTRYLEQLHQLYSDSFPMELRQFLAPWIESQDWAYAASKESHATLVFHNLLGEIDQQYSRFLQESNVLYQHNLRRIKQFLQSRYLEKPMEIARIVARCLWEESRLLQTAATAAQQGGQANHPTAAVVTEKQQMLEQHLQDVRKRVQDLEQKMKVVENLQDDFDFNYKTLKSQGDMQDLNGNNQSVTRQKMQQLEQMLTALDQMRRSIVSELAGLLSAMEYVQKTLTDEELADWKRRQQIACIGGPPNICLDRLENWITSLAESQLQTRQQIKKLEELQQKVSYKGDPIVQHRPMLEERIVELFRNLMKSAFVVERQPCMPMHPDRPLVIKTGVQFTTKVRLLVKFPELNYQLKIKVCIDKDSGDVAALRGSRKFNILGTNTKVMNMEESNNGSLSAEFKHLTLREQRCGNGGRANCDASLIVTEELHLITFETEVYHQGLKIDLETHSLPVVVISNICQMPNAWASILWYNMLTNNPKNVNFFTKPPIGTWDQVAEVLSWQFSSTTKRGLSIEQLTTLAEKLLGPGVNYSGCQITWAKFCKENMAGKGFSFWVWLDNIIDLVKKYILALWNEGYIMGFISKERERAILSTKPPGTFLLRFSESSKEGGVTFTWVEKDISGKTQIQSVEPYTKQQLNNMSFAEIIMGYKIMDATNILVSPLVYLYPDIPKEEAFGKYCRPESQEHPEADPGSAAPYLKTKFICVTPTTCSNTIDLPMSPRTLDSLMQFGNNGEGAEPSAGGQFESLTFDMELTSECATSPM
Chain of X-box-binding protein 1 (Homo sapiens) (P17861 whole entry, looked up): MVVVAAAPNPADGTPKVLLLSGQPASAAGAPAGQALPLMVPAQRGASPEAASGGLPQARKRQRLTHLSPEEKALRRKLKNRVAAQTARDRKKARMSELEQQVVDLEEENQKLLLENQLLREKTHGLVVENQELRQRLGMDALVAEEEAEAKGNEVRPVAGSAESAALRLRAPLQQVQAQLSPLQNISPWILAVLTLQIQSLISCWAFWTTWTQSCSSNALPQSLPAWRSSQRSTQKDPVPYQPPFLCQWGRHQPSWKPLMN
Chain of Transcriptional activator Myb (Homo sapiens) (P10242 whole entry, looked up): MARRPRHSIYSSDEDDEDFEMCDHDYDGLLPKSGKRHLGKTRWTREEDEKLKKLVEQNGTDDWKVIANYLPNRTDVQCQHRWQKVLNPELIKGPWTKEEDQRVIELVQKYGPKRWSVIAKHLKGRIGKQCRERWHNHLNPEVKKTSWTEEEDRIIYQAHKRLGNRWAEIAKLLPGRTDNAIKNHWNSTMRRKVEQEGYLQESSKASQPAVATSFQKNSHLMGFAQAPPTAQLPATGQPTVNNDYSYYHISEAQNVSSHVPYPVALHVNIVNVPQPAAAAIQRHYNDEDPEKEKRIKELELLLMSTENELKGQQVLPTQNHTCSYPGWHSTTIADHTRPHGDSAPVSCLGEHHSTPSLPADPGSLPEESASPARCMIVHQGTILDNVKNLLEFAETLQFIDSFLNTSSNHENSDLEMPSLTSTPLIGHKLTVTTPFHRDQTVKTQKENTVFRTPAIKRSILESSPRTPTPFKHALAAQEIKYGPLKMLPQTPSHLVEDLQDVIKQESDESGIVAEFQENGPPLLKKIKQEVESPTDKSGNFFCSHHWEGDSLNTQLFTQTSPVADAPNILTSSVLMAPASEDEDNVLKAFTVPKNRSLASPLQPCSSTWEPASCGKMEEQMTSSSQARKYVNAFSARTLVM
Chain of Transcription factor Sp1 (Homo sapiens) (P08047 whole entry, looked up): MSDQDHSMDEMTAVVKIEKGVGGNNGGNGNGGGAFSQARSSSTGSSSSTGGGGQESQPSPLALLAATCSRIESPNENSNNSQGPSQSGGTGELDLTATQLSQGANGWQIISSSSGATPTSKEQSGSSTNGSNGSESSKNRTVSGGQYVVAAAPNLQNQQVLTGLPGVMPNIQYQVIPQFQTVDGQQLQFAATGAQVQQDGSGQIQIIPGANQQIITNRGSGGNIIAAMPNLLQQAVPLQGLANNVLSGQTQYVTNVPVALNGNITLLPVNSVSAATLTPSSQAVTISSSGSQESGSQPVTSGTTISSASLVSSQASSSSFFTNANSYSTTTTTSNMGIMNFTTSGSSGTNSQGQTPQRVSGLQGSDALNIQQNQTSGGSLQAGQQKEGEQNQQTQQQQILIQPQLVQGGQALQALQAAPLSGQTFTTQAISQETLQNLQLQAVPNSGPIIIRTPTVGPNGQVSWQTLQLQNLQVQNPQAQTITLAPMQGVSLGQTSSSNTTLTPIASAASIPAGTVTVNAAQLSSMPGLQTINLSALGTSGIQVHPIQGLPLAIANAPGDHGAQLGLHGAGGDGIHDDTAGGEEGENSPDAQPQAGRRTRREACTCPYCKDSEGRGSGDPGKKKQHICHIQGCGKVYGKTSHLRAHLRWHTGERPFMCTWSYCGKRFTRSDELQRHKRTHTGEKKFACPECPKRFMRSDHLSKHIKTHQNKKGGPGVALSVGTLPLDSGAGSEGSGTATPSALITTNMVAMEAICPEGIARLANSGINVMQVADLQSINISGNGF

COC(=O)CCSCCC(=O)OC
not listed: CD40, CD40 (gene 958)
inactive: all other assays above

CCC[Si](OC(C)=O)(OC(C)=O)OC(C)=O
inactive: CD40, CD40 (gene 958)

CCCCCC1CCCC(=O)O1 (stereo unspecified)
active: [7] 44.5 µM
not listed: CD40, CD40 (gene 958)
inactive: all other assays above

Cc1ccccc1S(=O)(=O)O
active: [7] 70.6 µM | [8] 27 µM
not listed: CD40, CD40 (gene 958)
inactive: all other assays above

O=C1CCCCCCCCCCCCCC1
active: [7] 9.14 µM | [9] 47.6 µM | [18] 23.6 µM
not listed: CD40, CD40 (gene 958)
inactive: all other assays above

CCCCNC(N)=O
active: [7] 68.7 µM
not listed: CD40, CD40 (gene 958)
inactive: all other assays above
